Shown are actives, neighbours in structure and some others; about 4.1% of the full set was active somewhere.
hcDAF-12 act – H. contortus DAF-12 activation, primary screen; HEK293 hcDAF-12 lit1-tk-luc reporter, luminescence; 0% DMSO, 100% Δ7-dafachronic acid; activation, % at 6.8 µM; actives 1.4% (n = 370,000);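 active = activation above the mean of all tested compounds plus 3 SD, cut at about 5.5% in these data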
ssDAF-12 act – activates DAF-12 receptor from parasite S. stercoralis; actives 1% (n = 370,000); activation, % at 6.8 µM; HEK293 ssDAF-12/GRIP1 lit1-tk-luc reporter, luminescence; % of 3 µM dafachronic acid response;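 active = activation above the mean over all tested compounds plus 3 SD, cut at about 0.9% in these data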
DAX1 inh-1 – DAX1 (NR0B1) inhibition, primary screen. HEK293T StAR-luciferase reporter, SF-1/DAX-1 repression relief. inhibition, % at 6.8 µM. actives 1.1% (n = 370,000). AID 652010;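 active = inhibition above the mean over all tested compounds plus 3 SD, cut at about 3.6% in these data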;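 also: higher inhibition means more luminescence from relief of DAX-1 repression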
hgDAF12 agonist – agonists of H. glycines DAF-12 nuclear receptor. HEK293 GAL4-hgDAF12 UAS-luciferase reporter, agonist luminescence; normalized to butyrate control. activation, % at 6.8 µM. actives 1.8% (n = 370,000);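 active = activation above a cutoff set at the mean of all screened compounds plus 3 SD, cut at about 10% in these data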
DAX1 inh-2 – inhibits human nuclear receptor DAX1 | HEK293 Gal4-DAX1 luciferase reporter, luminescence | inhibition, % at 6.75 µM | actives 0.99% (n = 340,000) | AID 504766;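 active = inhibition above the mean over all tested compounds plus 3 SD, cut at about 4.2% in these data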;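 also: inhibition shows as a rise in luminescence from relieved DAX1 repression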
Target sequence (P51843 207-470 limits assumed): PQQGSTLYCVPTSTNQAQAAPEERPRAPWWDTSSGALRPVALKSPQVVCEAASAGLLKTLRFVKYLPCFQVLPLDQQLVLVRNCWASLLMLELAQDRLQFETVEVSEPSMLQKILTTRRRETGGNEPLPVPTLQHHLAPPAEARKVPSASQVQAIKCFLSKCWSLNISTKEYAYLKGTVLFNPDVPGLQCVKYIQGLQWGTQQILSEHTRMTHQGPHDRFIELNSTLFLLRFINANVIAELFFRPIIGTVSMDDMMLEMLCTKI
LXRb hcDAF ctr – activates human LXR-beta, counter-screen for hcDAF-12 agonists | activation, % at 6.8 µM | 3,400 tested, under 10 active | HEK293 Gal4-LXR tk-luc reporter, luminescence, 24 h; normalized: DMSO 0%, positive control 100% | shares compounds with hcDAF-12 act;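 active = mean percent activation of the reporter above a cutoff set as the average over tested compounds plus their standard deviation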
Target sequence (P55055 whole entry, looked up, the tested form may be a part): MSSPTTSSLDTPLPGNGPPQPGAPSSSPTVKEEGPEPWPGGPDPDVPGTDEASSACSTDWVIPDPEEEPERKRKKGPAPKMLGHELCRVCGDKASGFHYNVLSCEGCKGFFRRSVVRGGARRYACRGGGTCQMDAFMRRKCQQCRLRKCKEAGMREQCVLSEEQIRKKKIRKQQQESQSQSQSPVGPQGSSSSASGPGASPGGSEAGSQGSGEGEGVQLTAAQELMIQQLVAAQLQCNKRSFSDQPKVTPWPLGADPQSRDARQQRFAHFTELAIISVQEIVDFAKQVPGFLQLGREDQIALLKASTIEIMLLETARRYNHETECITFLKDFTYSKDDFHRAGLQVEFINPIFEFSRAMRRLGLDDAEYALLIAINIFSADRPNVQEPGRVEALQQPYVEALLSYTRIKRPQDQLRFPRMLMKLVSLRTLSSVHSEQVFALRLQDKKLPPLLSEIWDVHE
hcDAF12 ag – confirmation of H. contortus DAF-12 agonists; shares compounds with hcDAF-12 act; HEK293 hcDAF-12 lit1-tk-luc reporter, luminescence; % of Δ7-dafachronic acid response; activation, % at 6.8 µM; actives 61% (n = 3,400); AID 743032;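 active = mean activation across triplicate tests above the threshold derived from the earlier primary screen, cut at about 5.5% in these data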
Of the large screens only hits and unclear results are named; the others gave an inactive call (follow-up assays come after a bar, where shown).

CCc1cc2c(nc1CC)CCCN2S(=O)(=O)c1c(C)noc1C	none (no result: DAX1 inh-2)
COC(=O)C1CN(CCc2ccccc2)CCS(=O)(=O)N1Cc1ccc(Cl)cc1 (stereo unspecified)	none (no result: DAX1 inh-2)
COC(=O)[C@@]12CCCCC=C1N(CCc1ccc(Cl)cc1)C(=O)[C@H]2CC(=O)NCCC(C)C	none (no result: DAX1 inh-2)
Nc1[nH]c2cc(C(F)(F)F)ccc2c1C(=O)NCc1ccc(F)cc1	hcDAF-12 act 7.0 (no result: DAX1 inh-2) | LXRb hcDAF ctr inactive | hcDAF12 ag inactive
O=C(CC(=O)c1c(F)cccc1Cl)c1ccccc1O	hcDAF-12 act 9.1 | LXRb hcDAF ctr inactive | hcDAF12 ag 6.9
COC(=O)c1ccc2nc(NC(=O)COC(=O)CSc3nc(C)cc(C)n3)sc2c1	hcDAF-12 act 10.7 | LXRb hcDAF ctr inactive | hcDAF12 ag 5.9
CC(=O)N1CCN(C2=Nc3ccccc3Sc3ccccc32)CC1	none (no result: DAX1 inh-2)
COc1ccc(CCNC(=O)C2CC(c3ccccc3[N+](=O)[O-])=NO2)cc1 (stereo unspecified)	hcDAF-12 act 7.6, ssDAF-12 act 1.3 | LXRb hcDAF ctr inactive | hcDAF12 ag 6.6
O=C(NCC1CCCO1)c1cc2c(s1)CCC2 (stereo unspecified)	hcDAF-12 act 7.7 | LXRb hcDAF ctr inactive | hcDAF12 ag inactive
O=C(Nc1ccc2c(c1)Cc1ccccc1-2)c1ccc(Br)o1	none
CC(=O)Nc1ccc(OCCC[n+]2ccccc2)cc1	none
Nn1c(SCC(=O)NC2CCCCC2)nnc1-c1cc(-c2ccccc2)n[nH]1	none (no result: DAX1 inh-2)
COc1ccc(CNC(=O)CSc2nc3c([nH]2)c(=O)n(C)c(=O)n3C)cc1	none (no result: DAX1 inh-2)
Cn1ccc2cc(S(=O)(=O)N3CCN(S(=O)(=O)c4c(F)cccc4F)CC3)ccc21	none (no result: DAX1 inh-1, DAX1 inh-2)
Cc1ccc(-n2c(=O)c3ccc(C(=O)NCc4ccco4)cc3n(Cc3ccccc3C#N)c2=O)cc1	none
COC(=O)CCNC(=O)c1ccc2nc(Cc3ccc(OC)cc3)oc2c1	none
CCOC(=O)c1nn(-c2ccc(C)cc2)cc1C(=O)c1ccccc1	hcDAF-12 act 6.9, hgDAF12 agonist 13 | LXRb hcDAF ctr inactive | hcDAF12 ag 5.7
Cc1ccc(NC(=O)c2cc3ccccc3cc2O)cc1	hcDAF-12 act 10.4, DAX1 inh-2 4.5 | LXRb hcDAF ctr inactive | hcDAF12 ag 9.2
Cc1ccc(-c2nc3cc(C)c(Br)c(C)n3c2CC2CCCCC2)cc1	hcDAF-12 act 7.7, ssDAF-12 act 1.7 (no result: DAX1 inh-2) | LXRb hcDAF ctr inactive | hcDAF12 ag inactive
CCc1ccccc1NC(=O)c1onc(C)c1Cl	hcDAF-12 act 9.4 | LXRb hcDAF ctr inactive | hcDAF12 ag inactive
N#C/C(=C\c1ccc(N2CCOCC2)o1)c1ccccc1	none
CN(C)c1ccc(-c2nnc(-c3ccccc3F)o2)cc1	hcDAF-12 act 10.2, hgDAF12 agonist 13.0 | LXRb hcDAF ctr inactive | hcDAF12 ag 6.5
COCCCNC(=O)C[C@H]1C[C@@]2(C(=O)OC)C(=C[C@H](C(C)(C)C)O[C@@H]2C)N(CCC2=CCCCC2)C1=O	none (no result: DAX1 inh-2)
Cc1ccc2c(N)c(C#N)sc2n1	none
Cc1nc(SCC(=O)Nc2cc(Cl)ccc2[N+](=O)[O-])nc(C)c1C	none
O=C(c1ccc(C(F)(F)F)cc1)N(CCCn1ccnc1)C(c1ccccn1)c1nc2ccccc2[nH]1 (stereo unspecified)	hcDAF-12 act 7.5 (no result: DAX1 inh-2) | LXRb hcDAF ctr inactive | hcDAF12 ag inactive
Cc1cc(O)c(C(=O)/C=C/c2ccccc2O)c(=O)o1	hcDAF-12 act 6.8 | LXRb hcDAF ctr inactive | hcDAF12 ag inactive
O=C(O)c1ccc(O)cc1O	none
O=C(Nc1ccc2ccccc2c1)c1ccccc1[N+](=O)[O-]	hcDAF-12 act 7.9 | LXRb hcDAF ctr inactive | hcDAF12 ag inactive
N#C/C(=C\c1ccc[nH]1)C(=O)c1ccccc1	none
O=C(NC(=S)Nc1ccc([N+](=O)[O-])cc1O)C1CCCCC1	none
O=C(/C=C1\C(=O)Nc2ccccc21)/C=C1\C(=O)Nc2ccccc21	hcDAF-12 act 11.3 | LXRb hcDAF ctr inactive | hcDAF12 ag inactive
Cc1cc(C(=O)N(C)CC2CCCN(CCc3ccc(F)cc3)C2)c(C)o1 (stereo unspecified)	none
N#C/C(=C/c1ccc(N2CCOCC2)o1)c1nc2ccccc2[nH]1	hcDAF-12 act 6.8 | LXRb hcDAF ctr inactive | hcDAF12 ag 8.1
CCC(=O)Oc1ccc(-c2cnc3ccccc3n2)cc1	hcDAF-12 act 7.1, hgDAF12 agonist 11 | LXRb hcDAF ctr inactive | hcDAF12 ag 10
CSc1ccc(CNC(=O)Cc2ccc(NC(=O)C3=C(C)OCCS3)cc2)cc1	hcDAF-12 act 7.1 | LXRb hcDAF ctr inactive | hcDAF12 ag 6.5
O=C(CCc1c[nH]c2ccccc12)N=Nc1c(O)[nH]c2ccccc12	none
COC(=O)[C@]12C[C@H](CC(=O)NCc3cccc(C(F)(F)F)c3)C(=O)N(Cc3ccco3)C1=C[C@H](C(C)C)O[C@@H]2C1CC1	none (no result: DAX1 inh-2)
O=C(NC1CCS(=O)(=O)C1)Oc1ccccc1 (stereo unspecified)	none
O=C(NC(=S)Nc1cccnc1Cl)c1ccc(Cl)cc1	hcDAF-12 act 10, ssDAF-12 act 1.1, hgDAF12 agonist 15 | LXRb hcDAF ctr inactive | hcDAF12 ag 15
Cc1ccc(NC(=O)c2sc3nc(C)cc(C)c3c2N)cc1	hcDAF-12 act 7.8, hgDAF12 agonist 12 | LXRb hcDAF ctr inactive | hcDAF12 ag 9.3
COc1c(Cl)cccc1-c1cn2ccccc2n1	hcDAF-12 act 7.3, hgDAF12 agonist 12.9 | LXRb hcDAF ctr inactive | hcDAF12 ag 7.7
Cc1cc2ccccn2c1C(=O)Nc1cccc(Cl)c1	hcDAF-12 act 7.0 | LXRb hcDAF ctr inactive | hcDAF12 ag 6.1
Cc1ccc2nc(NC(=O)COC(=O)CSc3nc(C)cc(C)n3)sc2c1	hcDAF-12 act 9.6 | LXRb hcDAF ctr inactive | hcDAF12 ag 8.7
O=C(Cc1ccc([N+](=O)[O-])cc1)NCc1ccccc1Cl	none
COc1ccc(-n2c(SCC(=O)NCC3CCCO3)nnc2-c2ccncc2)cc1 (stereo unspecified)	none (no result: DAX1 inh-2)
CNC(=O)c1cc2c(ccc3ccccc32)o1	hcDAF-12 act 7.9 | LXRb hcDAF ctr inactive | hcDAF12 ag inactive
Cc1nc2ccc(N=NC3=C(O)CC(C)(C)CC3=O)cc2s1	hcDAF-12 act 8.0, ssDAF-12 act 1.6, hgDAF12 agonist 12.3 | LXRb hcDAF ctr inactive | hcDAF12 ag 7.5
S=C1NC2(CCCCCC2)NN1c1ccccc1	none (no result: DAX1 inh-2)
Cc1cccc2cn[nH]c12	none
COc1ccc(-c2cc(C(=O)NN=Cc3cccn3C)[nH]n2)cc1	none (no result: DAX1 inh-2)
